Shown are actives, neighbours in structure and some others; about 1.3% of the full set was active somewhere.
AMA1 RON2 block: AMA1-RON2 (P. falciparum) interaction inhibition; AlphaScreen AMA1-biotinylated RON2 peptide binding; Potency, µM (titrated, usually from 58.2 µM), for inactives: at the top dose activity change, negative = inhibition, actives largely listed as inhibitors; 360,000 tested, 0.2% active;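 note: 0% = vehicle wells and -100% = peptide control; nearly all actives have a fitted effect of over 45% in size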
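AMA1 (3D7) with his tag at 25 nM final met compounds first, then biotinylated RON2 peptide at 25 nM; detection used donor plus acceptor beads, 10 µg/mL apiece, read by AlphaScreen after 30 min at room temperature.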
Vaccinia Venus: inhibitors of vaccinia virus (Venus reporter); Vaccinia virus Venus reporter expression, fluorescence; 330,000 tested, 0.46% active; Potency, µM (titrated, usually from 36.5 µM), without a hit: top-dose activity change, negative = inhibition, hits mostly inhibitors; calls by dose curve; tested in A549 cells; note: % is set by controls: 0 for no effect and ±100 for the full control effect; nearly all actives have a fitted effect of over 30% in size
VACV mCherry inh: inhibitors of vaccinia virus infection (mCherry reporter signal); Vaccinia virus mCherry reporter infection, fluorescence; Potency, µM (series often up to 36.5 µM), inactives show top-dose activity change, negative = inhibition, hits mostly inhibitors; 310,000 tested, 0.63% active; AID 720579; calls by dose curve; tested in A549 cells; note: % is set by controls: 0 for no effect and ±100 for the full control effect; nearly all actives have a fitted effect of over 35% in size
AmpC no deterg: AmpC beta-lactamase inhibition without detergent; P00811; AmpC nitrocefin hydrolysis, absorbance 480 nm, 0.0001% Triton; Potency, µM (highest dose often 57.1 µM), without a hit: at the top dose activity change, negative = inhibition, actives largely listed as inhibitors; 330,000 tested, 0.52% active;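 note: plate controls were no compound for no effect and no enzyme for full effect; nearly all actives have a fitted effect of over 20% in size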
Target sequence (P00811 whole entry, looked up): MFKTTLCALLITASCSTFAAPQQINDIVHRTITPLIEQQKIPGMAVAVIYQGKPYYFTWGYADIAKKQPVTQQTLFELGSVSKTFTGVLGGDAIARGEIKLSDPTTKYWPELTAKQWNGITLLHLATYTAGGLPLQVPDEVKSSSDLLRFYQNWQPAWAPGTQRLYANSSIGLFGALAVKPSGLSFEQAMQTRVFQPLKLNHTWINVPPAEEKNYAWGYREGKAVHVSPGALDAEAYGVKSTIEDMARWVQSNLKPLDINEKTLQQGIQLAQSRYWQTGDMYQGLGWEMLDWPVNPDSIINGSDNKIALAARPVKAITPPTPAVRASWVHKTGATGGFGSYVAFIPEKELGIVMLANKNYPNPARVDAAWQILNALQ
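AmpC (5.3 nM in the dispensed reagent) in 20 mM phosphate pH 7.0 with 0.01% (detergent screen) or 0.0001% Triton X-100 was preincubated with compounds for 15 min at room temperature. Nitrocefin was then added from an 800 uM solution, and hydrolysis was followed at 480 nm.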
AmpC detergent: AmpC beta-lactamase inhibition with detergent present | AmpC hydrolysis of nitrocefin, absorbance 480 nm, 0.01% Triton | Potency, µM (highest dose often 114 µM), inactives show at the highest dose activity change, negative = inhibition, actives largely listed as inhibitors | 370,000 tested, 0.041% active | AID 485294;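 note: 0% = no-compound wells and -100% = no-enzyme wells; nearly all actives have a fitted effect of over 25% in size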
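AmpC (5.3 nM in the dispensed reagent) in 20 mM phosphate pH 7.0 with 0.01% (detergent screen) or 0.0001% Triton X-100 was preincubated with compounds for 15 min at room temperature. Nitrocefin was then added from an 800 uM solution, and hydrolysis was followed at 480 nm.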
SARS PLP yeast: SARS-CoV PLP inhibition in yeast; S. cerevisiae expressing SARS-CoV PLpro, growth rescue; 330,000 tested, 0.19% active; Potency, µM (series often up to 32.9 µM), for the others: at the highest dose activity, positive = growth rescue, hits mostly activators; calls by dose curve; note: 0% is about no effect; nearly all actives have a fitted effect of over 55% in size
The depositor's hits bear a star; i = inactive; ? = inconclusive; . = not tested or not shown; ! = not confirmed by another sample; [ ] = dose if it differs, or a comment. Unless noted, calls come from the whole dose curve; as a rule, active = well fitted curve in the direction sought with a large enough effect; inconclusive = small, poorly fitted or top-dose-only effect, or another doubt; inactive = no such curve, though single readings can be large; an effect the other way counts as inactive or inconclusive. Potency is the fitted concentration of half-maximal effect.

SMILES	AMA1 RON2 block	Vaccinia Venus	VACV mCherry inh	AmpC no deterg	AmpC detergent	SARS PLP yeast
COC(=O)c1ccccc1NC(=S)NC(=O)c1ccccc1C	18.3%	-5.8%	-4.3%	-59.2%	39.8µM*	-27.8%
CCc1ccc(C(=O)C(C)OC(=O)CNS(=O)(=O)c2ccc(C)cc2)cc1 (stereo not given)	-10.3%	-20.4%	i	-46.5%	1.6%	-13.1%
CCOc1ccc2nc(N3CCCC(C(=O)NCCCN4CCOCC4)C3)sc2c1 (stereo not given)	-3.4%	-14.0%	i	3.16µM*	?	-0.9%
COc1ccc(-c2cnc(C(O)c3ccc(-c4ccccc4)cc3)[nH]2)cc1 (stereo not given)	22.6%	-9.9%	-0.3%	.	.	.
O=C(Nc1ccc(S(=O)(=O)NC2=NCCCCC2)cc1)c1cccs1	-1.6%	.	.	-27.5%	.	-4.7%
CC(C)/C=C1\CC/C(=C\c2ccc(N(C)C)cc2)C1=O	9.6%	1.1%	i	-19.9%	-4.0%	-13.6%
Cc1cc(-c2ccnc(-n3ncc(C(=O)NCC4COCCO4)c3C3CC3)n2)c(C)s1 (stereo not given)	.	-20.8%	-9.1%	.	.	.
CCOC(=O)N1CCN(Cc2ccc3c(c2)CN(C(=O)c2ccc4ncccc4c2)CCO3)CC1	.	-23.1%	-20.6%	.	.	.
Cc1ccnc2c(Cl)c(Cl)ccc12	.	-24.6%	-6.8%	.	.	.
O=C(CSc1cccc2cccnc12)N1CCCC1	18.1%	11.2µM*	11.2µM*	-15.8%	-1.5%	-7.1%
Cc1ccccc1CNC(=O)Nc1ccc2c(c1)N(C)C(=O)c1ccccc1S2	.	?	?	.	17.2%	.
CCOC(=O)/C=C1\CN(Cc2ccc(OC)cc2)S(=O)(=O)c2ccc(C(F)(F)F)cc21	.	-8.6%	i	.	.	.
Cc1c(C(=O)N2CC3CCC2C3)sc2ncnc(NCCc3ccccn3)c12 (stereo not given)	.	-7.5%	-13.3%	.	.	.
CC1CCCN(S(=O)(=O)c2ccc3c(c2)c(=O)nc2ccccn23)C1 (stereo not given)	-20.8%	-15.3%	-13.9%	-29.2%	0.5%	0.9%
COc1cccc(CN2C(=O)NC(C)(C3CCN(Cc4cccc(O)c4)CC3)C2=O)c1OC (stereo not given)	.	-22.3%	-2.8%	.	.	.
Cn1nc(-c2ccccc2)nc1-c1ccccc1	6.7%	-18.2%	-6.1%	-8.6%	-7.8%	-7.7%
CCC(OC(=O)C(NC(=O)c1ccccc1)c1ccccc1)C(=O)Nc1cc(C)on1 (stereo not given)	12.8%	3.4%	3.3%	-14.4%	?	22.4µM*
Cc1cccc(NC(=S)N/N=C2/CCCCc3ccccc32)c1	-17.9%	-17.0%	-4.8%	31.6µM*	-2.7%	-47.2%
Cc1cc(C)nc(NC(=O)c2cnc3sccn3c2=O)n1	3.9%	-0.7%	i	39.8µM*	?	-6.4%
COC(=O)CCS(=O)(=O)c1nc(-c2ccccc2)cc(C(F)(F)F)n1	-5.8%	.	.	-16.0%	?	-31.0%
CCOC(=O)CS(=O)(=O)c1nc(-c2ccc(F)cc2)cc(C(F)(F)F)n1	-3.9%	10µM*	.	-17.9%	-13.0%	-29.4%
CCC(C)n1c(=O)c(C(=O)Nc2ccccc2S(N)(=O)=O)c(O)c2ccccc21 (stereo not given)	84.6%	?	12.6µM*	-53.6%	-11.4%	1.5%
O=c1c(CO)cc(CO)cc(CO)c1O	22.4µM*	.	.	-4.6%	-8.9%	-4.6%
OCC1OC(n2ccc3c2ncn2ncnc32)C(O)C1O (stereo not given)	0.0%	?	?	.	.	.
O=C(CSc1nnc(C2COc3ccccc3O2)o1)NC1CCCCC1 (stereo not given)	-13.6%	-6.3%	0.6%	39.8µM*	-4.9%	3.8%
SMILES	AMA1 RON2 block	Vaccinia Venus	VACV mCherry inh	AmpC no deterg	AmpC detergent	SARS PLP yeast
CN(CCCC[C@H](CNCc1ccc(-c2ccccc2)cc1)N1C[C@H](c2ccccc2)N(CCc2ccc(Cl)c(Cl)c2)C(=O)C1=O)Cc1ccc(-c2ccccc2)cc1	.	.	.	56.4%	1.8%	-12.9%
CCOC(=O)CCS(=O)(=O)c1nc(-c2ccccc2)cc(C(F)(F)F)n1	-12.5%	?	11.2µM*	-12.2%	0.7%	-29.7%
Cc1cccc(CNC(=O)c2cnn(-c3nccc(-c4ccccc4C(F)(F)F)n3)c2C)n1	.	-12.2%	-10.3%	.	.	.
O=C(NCc1nnc2n1CCN(Cc1cc3c(cc1Cl)OCO3)CC2)c1cccc(F)c1	.	-24.1%	-5.9%	.	.	.
C=C1C(=O)[C@]23C[C@H]1CCC2[C@@]1(C)C(C[C@@H]3O)[C@](C)(C(=O)OC)CC[C@@H]1O (stereo not given in full)	23.0%	?	8.91µM*	.	.	.
O=C(Oc1ccc2c(c1)OCO2)c1cc2c(s1)CCC2	-19.2%	.	.	15.8µM*	-11.6%	0.6%
COC(=O)CSc1nc(N2CCOCC2)c2c(c1C#N)CC(C)(C)OC2	3.7%	-9.4%	-10.3%	68.3%	11.7%	-0.2%
O=C(Nc1cccc(N2CCC(NCc3cnn(-c4ccccc4)n3)CC2)c1)c1cccnc1	.	-7.8%	-12.0%	.	.	.
CC(=O)Nc1sc(N/N=C\c2ccccc2Cl)nc1-c1cccs1	-23.3%	?	11.2µM*	-7.5%	-10.7%	14.4%
CC1NC(=O)NC1CCCCCC(=O)NCCc1ccccc1 (stereo not given)	1.5µM*	1.5%	-20.7%	87.8%	-13.5%	2.4%
CCc1cc(C(=O)Cc2cnn(-c3ccccc3)c2)c(O)cc1O	-8.6%	.	.	-51.2%	-1.4%	3.3%
Cn1nc(-c2ccc(Cl)cc2)nc2c(=O)n(C)c(=O)nc1-2	.	2µM*	2µM*	-21.1%	?	-42.6%
CNCCc1ccc(O)c(O)c1	7.08µM*	-7.9%	-0.6%	.	.	.
CC(C)c1ccc(/C=C2\SC(=O)N(CC(=O)NC3CCS(=O)(=O)C3)C2=O)cc1 (stereo not given)	-6.1%	.	.	24.5%	-1.8%	2.0%
Cc1cccc(CNC(=O)c2cnn(-c3ncc(C)c(-c4ccc(F)cc4)n3)c2C)n1	.	-21.8%	-2.5%	.	.	.
Cc1cccc(NC(=S)N/N=C/c2ccc([N+](=O)[O-])s2)c1	-24.2%	22.4µM*	11.2µM*	-41.4%	-11.6%	-34.3%
N#Cc1c(SCC(=O)Nc2nc3ccc(Br)cc3s2)sc2c(O)cc(=O)[nH]c12	-10.1%	-15.7%	i	25.1µM*	3.5%	-5.2%
COc1ccc(S(=O)(=O)N2Cc3ccccc3CC2C(=O)Nc2ccc(O)cc2)cc1OC (stereo not given)	31.4%	8.9%	i	0.708µM*	?	2.2%
CN1CCN(S(=O)(=O)c2ccc3ccccc3c2)CC1	-0.4%	5.5%	4.8%	-5.0%	-14.6%	-5.4%
COC(=O)c1c(NC(=O)c2ccccc2)sc2c1CC(C)(C)NC2(C)C	3.6%	0.0%	17.1%	-21.9%	6.5%	0.7%
CCOC(=O)N1CCC(NC(=O)c2cc(C(=O)NC3CCCC3)ccc2CO)CC1	-0.2%	-4.0%	i	0.708µM*	?	-0.1%
Cc1cc(N=Nc2ccccc2C)ccc1N	11.2µM*	-23.0%	?	.	.	.
c1coc(CNc2ncnc3[nH]ncc23)c1	-1.4%	?	6.31µM*!	-11.4%	1.3%	1.6%

High-throughput results as filed in PubChem BioAssay.
